Screen size: about 2,400 compounds; about 1,400 (58%) were called active.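 The calls were made as follows: active = inhibition of 30% or more at any tested dose; inconclusive = primary hits over the limit that were never retested; inactive = the rest.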 The set was probably picked from earlier hits. Some of the results follow.

The nature of the assay: ADP Hunter readout inhibition without MgcRacGAP – biochemical, coupled enzyme counter-screen, artefact control for MgcRacGAP inhibitor project, dose response (AID 624351).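 Also: signal is the ADP detection kit reading of free GDP without any GAP enzyme.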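 As to inhibition: 0% = median positive control wells and 100% = median negative control wells.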 The note with it: fluorescence, no MgcRacGAP; series mostly up to 80 µM; inhibition: at the top concentration. (Counterscreens check selectivity or assay interference.)
Consider `CCN(CC)CCCNc1nc2ccccc2c2[nH]c3ccc(OC)cc3c12`, for which the “inhibition” value is 20.3% (inactive). With `O=C(CN1CCN(c2ccc(O)cc2)CC1)NC(=O)NCc1ccco1`, the IC50 is 54.7 µM (active). For `O=C(COC(=O)c1c2c(nc3ccccc13)/C(=C/c1ccco1)CC2)NC1CCCC1`, the “inhibition” value is -13.5% (inactive). As for `CCN(CC)CCOC(=O)c1ccc(N/C=C(/C#N)c2nc(-c3ccc(OC)c(OC)c3)cs2)cc1`, the “inhibition” value was 5.84% (inactive).

For the compound `CC(=O)N1CCN(c2ccc(NCc3ccc(C(C)C)cc3)cc2)CC1`, the IC50 was 8.85 µM (active). Regarding `Cc1cc(OCCCCCN2CCCC2)ccc1Cl`, the “inhibition” value was 16.7% (inactive). Consider `COc1cc(CN(C)CCc2ccccn2)cc(OC)c1OC`, for which the “inhibition” value was 26.4% (inactive). As to `O=C1C(Cl)=C(NCCc2ccccc2)C(=O)c2ccccc21`, the “inhibition” value is 6.08% (inactive). `CN(c1ccccc1)S(=O)(=O)c1cccc(C(=O)NCCc2ccc(O)c(O)c2)c1`: the 50% inhibitory concentration (IC50) is 71 µM (active). For `CCOC(=O)c1c(NC(=O)CN(C)C2CCN(C)CC2)sc(C(=O)Nc2ccccc2)c1C`, the “inhibition” value is 23.1% (inactive). For `Cc1c(-c2ccccc2)sc(N)c1C(=O)N1CCOCC1`, the IC50 was 41.6 µM (active). Regarding `CN(C)c1ncc(C2=C(Cl)C(=O)C(N3CCCC3)=C(Cl)C2=O)s1`, the inhibition was -12.5% [at 10 µM] (inactive). On to `CCOc1cc(CNc2ccc3[nH]c(=O)[nH]c3c2)ccc1OCC(=O)NC(C)(C)C`, for which the IC50 is 67.7 µM (active). Turning to `O=C1OCC/C1=C\c1ccc(O)cc1`, the IC50 was 27.6 µM (active). On to `O=C(CCC(=O)Nc1ccc(F)cc1)N/N=C/c1ccc(O)cc1`, for which the IC50 was 71.3 µM (active). Consider `COc1cc(/C=N\NC(=O)CNC(=O)C2COc3ccccc3O2)ccc1O` (stereo not drawn), for which the IC50 is 35.8 µM (active). For the compound `CC(=O)c1ccc(NC(=S)Nc2ccc3[nH]c(=O)[nH]c3c2)cc1`, the “inhibition” value was 8.57% (inactive).

For the compound `COCCCNC(=S)N1CCN(Cc2ccc3c(c2)OCO3)CC1`, the “inhibition” value was 12.6% (inactive). Take `CCOC(=O)/C(C#N)=C\c1ccc(O)c(OC)c1`: the half-maximal inhibitory concentration (IC50) was 52.1 µM (active). As for `COc1ccc(NC(=S)NNS(=O)(=O)c2ccc3ccccc3c2)c(OC)c1`, the “inhibition” value was 22.1% (inactive). Regarding `COc1cc(/C=C2/C(=O)NN(c3ccc(Cl)cc3)C2=O)cc(Br)c1O`, the “inhibition” value was 12.1% (inactive).

For `CN(C)/C=C1\NC(=S)N(c2ccccc2)C1=O`, the IC50 is 71.9 µM (active). Turning to `Oc1ccc(/C=N/NC(=S)NCCN2CCOCC2)c(O)c1`, the IC50 was 20.9 µM (active).

Take `COc1cc(/C=C2\SC(=Nc3ccc(Cl)c(C(=O)O)c3)NC2=O)c(Br)c(Br)c1O`: the IC50 is 37.5 µM (active). As for `COc1ccc(CCNc2nc(=S)[nH]c3cc(OC)c(OC)cc23)cc1OC`, the “inhibition” value was 28.5% (inactive).

Take `C/C(=C\C(=O)c1cccnc1)Nc1ccc(O)cc1`: the IC50 was 13.6 µM (active). Still for that read-out and setting: to `O=C(COc1ccccc1)NCC(=O)N/N=C/c1ccc(O)cc1O` belongs 66.1 µM (active). Regarding `O=C(NC(=S)Nc1cccc2c(O)cccc12)c1ccco1`, the IC50 was 42.5 µM (active). The same measure, in the same setting: to `Cn1c(=O)[nH]c(=O)c2c1[nH]c(=S)n2Cc1ccc(Cl)cc1` belongs 22.2 µM (active).

In the case of `N/C(=N\OC(=O)N1c2ccccc2Sc2ccccc21)c1ccccc1`, the “inhibition” value is 28.5% (inactive). Regarding `O=C(COC(=O)COc1ccc(Nc2ccccc2)cc1)NCc1ccco1`, the IC50 was 79.9 µM (active). With `CN(C)c1ccc(NC2=C([N+](=O)[O-])CS(=O)(=O)C2)cc1`, the IC50 is 51.3 µM (active). Take `CC1OC(CC(=O)O)CC2=C1C(=O)c1c(O)cccc1C2=O` (stereo not drawn): the “inhibition” value was -0.48% (inactive).

As to `CC(=O)N1CCN(c2ccc(Nc3ncnc4c3oc3ccccc34)cc2)CC1`, the half-maximal inhibitory concentration (IC50) was 42.5 µM (active). Take `C=CCn1c(SCC(C)=O)nnc1-c1cc(-c2ccccc2)sc1N`: the IC50 was 50.1 µM (active). `C=CCn1c(SCC(=O)Nc2ccc(N(C)C)cc2)nnc1-c1cccc(C)c1`: the half-maximal inhibitory concentration (IC50) was 58.8 µM (active).

As for `S=c1[nH]nc2sc3ccccc3n12`, the IC50 is 32.3 µM (active). As for `CC(=O)Oc1ccc([N+](=O)[O-])cc1N1C(=O)c2ccccc2C1=O`, the “inhibition” value was 9.3% (inactive). On to `O=C(C[n+]1ccccc1)N/N=C/c1ccc(O)cc1`, for which the IC50 is 81.2 µM (active). Same read-out and setting: to `Cc1cc(O)c(C)c(O)c1/C=N/NC(=O)c1cccnc1` belongs 77.5 µM (active); to `O=C(Nc1ccc(O)cc1)c1cccc(Oc2ccc([N+](=O)[O-])cc2)c1`, 48.2 µM (active); to `CCOC(=O)c1[nH]c2ccccc2c1NC(=S)Nc1cccc(C)c1C`, 46 µM (active). On to `Oc1ccc(/C=N/NC(=S)NCc2ccco2)cc1`, for which the IC50 is 44.4 µM (active).

As to `CN(C)CCCC1Sc2ccccc2Sc2ccccc21` (stereo not drawn), the “inhibition” value is 13.6% (inactive). As for `COc1cc(/C=N/NC(=O)c2[nH]nc3c2CCc2ccccc2-3)ccc1O`, the IC50 was 56.5 µM (active). On the same count and under the same terms, with `CCOC(=O)Nc1ccc2c(c1)Nc1ccccc1S2` the figure was 40.6 µM (active); with `CN(C)c1ccc(NS(=O)(=O)c2cc(Cl)ccc2Cl)cc1`, 50 µM (active). On the same count and under the same terms, to `O=C(CSc1nnc(C2CC2)n1C1CC1)N1CCN(c2ccc(O)cc2)CC1` belongs 45.6 µM (active). Take `CC1=C(C)CS(=O)N(S(=O)(=O)c2ccc(Cl)cc2)C1` (stereo not drawn): the “inhibition” value is -1.25% (inactive). Take `CCCc1nc2ccccc2c(=O)n1/N=C/c1ccc(O)c(O)c1`: the IC50 was 41.7 µM (active). `COC(C(=O)N/N=C(\C)CC(=O)Nc1ccc(N(C)C)cc1)c1ccccc1` (stereo not drawn): the IC50 was 47.7 µM (active). Turning to `COc1cccc2c1C(=O)c1c(O)c3c(c(O)c1C2=O)CC(O)(C(C)=NNC(=O)c1ccc(Cl)c(Cl)c1)CC3OC1CC(N)C(O)C(C)O1` (stereo not drawn), the “inhibition” value is 3.28% (inactive).

Take `O=C(Sc1n[nH]c(=O)[nH]c1=O)c1ccccc1`: the “inhibition” value is -1.01% (inactive). With `COc1cccc(Nc2nc(-c3ccc(O)cc3)cs2)c1`, the IC50 was 63.7 µM (active).

On to `COc1ccc(O)c(C(c2c(C)[nH][nH]c2=O)c2c(C)[nH][nH]c2=O)c1`, for which the “inhibition” value is -23.8% (inactive). As to `CCN1C(=O)/C(=C2/C=Cc3cc(C)ccc3N2CC)N(C)C1=S`, the 50% inhibitory concentration (IC50) was 50.7 µM (active). Consider `COc1ccc(/C=N/n2c(-c3n[nH]c4c3CCC4)n[nH]c2=S)c(OC)c1OC`, for which the IC50 is 65.7 µM (active). Regarding `S=c1[nH]nc(-c2ccncc2)n1/N=C/c1ccccc1`, the IC50 is 39.6 µM (active). For the compound `O=C1c2c([N+](=O)[O-])cc([N+](=O)[O-])cc2S(=O)N1Cc1ccccc1` (stereo not drawn), the “inhibition” value is 2.81% (inactive). Turning to `CCn1nc(NS(=O)(=O)c2ccccc2[N+](=O)[O-])c2cc3ccc(C)cc3nc21`, the “inhibition” value is 7.55% (inactive). As to `COc1ccc(Br)cc1CNc1ccc(O)cc1`, the IC50 is 54 µM (active).

`COc1ccc(C(=O)Nc2ccc(N3CCCCCC3)cc2)cc1S(=O)(=O)N1CCOCC1`: the “inhibition” value was 24.4% (inactive). As for `Nc1ccc(OCCc2ccccc2)cc1`, the IC50 is 37.5 µM (active). As to `Cn1c(=O)[nH]c(N)c(Br)c1=O`, the “inhibition” value was 4.71% (inactive).

For `Cc1ccc2oc(=O)c(/C=C(\O)c3ccccc3)nc2c1`, the IC50 was 59.2 µM (active). With `Cc1sc2ccc3sccc3c2[n+]1C`, the “inhibition” value was 0.22% (inactive). With `COc1ccccc1NS(=O)(=O)c1ccc(C)c(C(=O)N2CCN(c3ccc(O)cc3)CC2)c1`, the IC50 was 23.6 µM (active). Turning to `N=C1/C(=C\c2ccc(Br)o2)C(=O)N=C2SC(CC(=O)N3CCCCC3)=NN12`, the “inhibition” value is 3.12% (inactive). In the case of `Nc1ccc2c(c1Br)Cc1ccccc1-2`, the IC50 is 59.2 µM (active). Regarding `N/N=C(\Cc1cscn1)c1ccc(O)cc1O`, the IC50 is 67.8 µM (active). On to `CCN(CC)c1ccc(NS(=O)(=O)c2ccc(-c3ccc(=O)[nH]n3)o2)c(C)c1`, for which the “inhibition” value was 7.93% (inactive). Take `C=CCc1cc(OC)ccc1OCCN1CC(C)OC(C)C1` (stereo not drawn): the “inhibition” value was 28.6% (inactive). For `O=C(CNCc1ccccn1)N1CCc2ccccc2C1`, the “inhibition” value is 14.9% (inactive). Consider `COc1cc(/C=C/C(=O)N[C@@H](Cc2c[nH]c3ccccc23)C(=O)O)ccc1O`, for which the IC50 is 83.7 µM (active). Still for that read-out and setting: to `Cc1nc(C)c(CC(=O)N/N=C/c2ccc(O)cc2)c(=O)[nH]1` belongs 75.8 µM (active). On to `O=C1NC(=S)NC1=Cc1ccco1`, for which the “inhibition” value was -13.6% (inactive). Same read-out and setting: with `O=C(O)C1CCN(Cc2cnn(-c3ccccc3)c2-n2cccc2)CC1` the figure was 2.8% (inactive); with `CCc1ccc(OCCOCCN2CCN(C)CC2)cc1`, 19.5% (inactive); with `CCOC(=O)/C(C#N)=C1\C(=O)N(Cc2ccccc2)c2ccccc21`, 4.02% (inactive).

Consider `CC(C)C1=Nc2cccc3cccc(c23)N1`, for which the IC50 is 26.5 µM (active).

Take `CN(C)c1ccc(NC(=O)CCN2C(=O)c3cccc([N+](=O)[O-])c3C2=O)cc1`: the IC50 was 72.7 µM (active).

For `C/C(=N\NC(=O)CSCc1ccccc1Cl)c1cc(O)ccc1O`, the half-maximal inhibitory concentration (IC50) was 25.6 µM (active).

As to `COc1cc(/C=C/C(=O)OCC(=O)NC(=O)NC(C)C)ccc1O`, the IC50 was 42.8 µM (active).

Take `COc1cc(/C=C/C(=O)OCC(=O)c2ccc(OC(F)F)cc2)ccc1O`: the IC50 is 58.2 µM (active).

With `c1coc(CSSCc2ccco2)c1`, the “inhibition” value is 0.48% (inactive). As to `Oc1ccc(Cl)cc1C=Nc1ccc2c3c(cccc13)CC2`, the IC50 is 14.8 µM (active). `COc1ccc(NC(=O)C(C)N2CCN(C)CC2)cc1` (stereo not drawn): the “inhibition” value was 25% (inactive). As for `CCOc1cc(/C=N/NC(=O)CN2CCCCC2)ccc1O`, the IC50 was 55.5 µM (active).

For the compound `c1ccc(-c2ccccc2OCCOCCN2CCOCC2)cc1`, the “inhibition” value was 28% (inactive).

As to `CCOC(=O)c1[nH]c2ccccc2c1NC(=S)Nc1ccccc1C`, the IC50 is 45.3 µM (active).

On to `Cn1nccc1C(=O)Nc1ccc(OC(=O)c2ccnn2C)cc1`, for which the “inhibition” value was 11.3% (inactive). `Nc1ccc(OCc2ccco2)cc1`: the IC50 was 58.6 µM (active). Still for that read-out and setting: with `O=C1C=C(Nc2ccc(O)cc2)C(=O)c2ccccc21` the figure was 24.7 µM (active); with `CCOC(=O)c1oc2cc(O)cc(C)c2c1C`, 54.1 µM (active). Regarding `CN(C)C(=S)N=c1ssc(=S)n1Cc1ccccc1`, the “inhibition” value was 7.07% (inactive). In the case of `CCN(CC)S(=O)(=O)c1ccc(N/N=C/c2ccc(O)cc2)nc1`, the IC50 was 38 µM (active).

For `Cc1cc(O)ccc1N=Cc1c(C(F)(F)F)[nH][nH]c1=O`, the IC50 was 32.8 µM (active). Regarding `CN1CCN(CCCNCc2cn(CCC#N)c3ccccc23)CC1`, the “inhibition” value is -1.13% (inactive). For `CC1CCN(S(=O)(=O)c2ccc3c(c2)C(Cl)(Cl)C(=O)N3)CC1`, the “inhibition” value was 5.46% (inactive). Regarding `CN1CCc2c1nc1ccccc1c2NC(=O)CN1CCCC1`, the “inhibition” value is 12.3% (inactive).

As for `Nc1ccccc1SSc1ccccc1N`, the “inhibition” value is -6.81% (inactive). In the case of `CCCCCCCCCCCCCCCC[N+](C)(C)Cc1ccc(F)cc1`, the “inhibition” value is -9.92% (inactive). Consider `COC(=O)c1ccc(NC(=S)Nc2ccc(O)cc2)cc1`, for which the IC50 is 68.1 µM (active). With `CCOC(=O)C1CCCN(C(=S)Nc2ccc(Nc3ccccc3)cc2)C1` (stereo not drawn), the IC50 was 55.1 µM (active). The same measure, in the same setting: with `COc1ccc(NC2CCCN(C(=O)c3ccc(C(C)=O)s3)C2)cc1` (stereo not drawn) the figure was 80.4 µM (active). For `O=C(CNC(=O)C1COc2ccccc2O1)N/N=C/c1ccc(O)cc1O` (stereo not drawn), the IC50 was 66.8 µM (active).

With `O=C1/C(=C\c2ccc([N+](=O)[O-])cc2)CS(=O)(=O)C/C1=C/c1ccc([N+](=O)[O-])cc1`, the “inhibition” value is 6.84% (inactive). As for `CC(=O)N(C1=C(Cl)C(=O)c2ccccc2C1=O)c1ccc(C(=O)O)cc1`, the “inhibition” value is 0.61% (inactive).

A word on the inhibition: it is the relative decrease from the control value, in per cent. In general, IC50 refers to the midpoint of a concentration-inhibition curve.
